In PubChem BioAssay (NCI):
Compounds without any hit were thinned out: in the full panel of roughly 79,000, 15% have a hit. Values without a mark were called inactive. Active and inactive are the calls of the source. Rule as the data show it: active = growth inhibition above about 70%; inactive = the rest.

What was measured:
[1] = NCI Yeast Anticancer Drug Screen. Data for the rad50 strain (AID 155);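 also: 0% = growth of vehicle-only cultures of the same strain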; conditions: S. cerevisiae rad50 strain growth inhibition; at 50.0 µM; hits give high values
Method in brief: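 Yeast carrying a defined DNA repair defect were exposed to test compounds, and growth was compared with vehicle-treated controls to give percent inhibition.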

[2] = NCI Yeast Anticancer Drug Screen. Data for the mec2-1 strain (AID 157); conditions: S. cerevisiae mec2-1 strain, at 50.0 µM, hits give high values
Method in brief: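 Cells of the genetically defined mec2-1 yeast strain are incubated with test compound. Inhibition of growth is calculated against vehicle-treated controls.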

[3] = NCI Yeast Anticancer Drug Screen. Data for the sgs1 mgt1 strain (AID 161);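 also: 0% = growth of cultures given vehicle only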; conditions: S. cerevisiae sgs1 mgt1 strain, at 50.0 µM, hits give high values
Method in brief: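 Test agents were incubated with a DNA-repair-mutant yeast strain. Growth was then read and compared against vehicle-treated controls.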

[4] = NCI Yeast Anticancer Drug Screen. Data for the cln2 rad14 strain (AID 165);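 also: 0% = growth equal to vehicle treated cultures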; conditions: S. cerevisiae cln2 rad14 strain, at 50.0 µM, hits give high values
Method in brief: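 The screen exposed genetically defined yeast (cln2 rad14) to test compounds and scored growth inhibition relative to vehicle-treated controls.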

[5] = NCI Yeast Anticancer Drug Screen. Data for the bub3 strain (AID 167); conditions: S. cerevisiae bub3 mutant strain, at 50.0 µM, hits give high values
Method in brief: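 Compounds were applied to a genetically altered yeast strain carrying a cell-cycle control defect. Growth inhibition was scored against vehicle-treated controls.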

[6] = NCI Yeast Anticancer Drug Screen. Data for the mlh1 rad18 strain (AID 175); conditions: S. cerevisiae mlh1 rad18 strain growth inhibition; at 50.0 µM; hits give high values
Method in brief: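 Compound-treated yeast growth, normalised to vehicle controls. Strain bears defined DNA repair mutations.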

Row | Compound | growth inhibition [1] | growth inhibition [2] | growth inhibition [3] | growth inhibition [4] | growth inhibition [5] | growth inhibition [6]
1 | Cc1ccc(S(=O)(=O)OC2C(C)(C)C(=O)C2(C)C)cc1 | 7.45% | -2.15% | -0.05% | -11.7% | 17.6% | 8.35%
2 | C=CCOC(=O)c1ccco1 | 5.6% | -6.3% | 2.35% | -1.4% | 0.45% | 2.05%
3 | CC(=O)N(C)CCCCCCN(C)C(C)=O | 8.95% | 8.05% | 10.7% | 3.05% | 7.2% | 9.35%
4 | COc1ccc(N=Cc2ccc([N+](=O)[O-])cc2)cc1 | 27.9% | 0.75% | 15.2% | -22.4% | 9.9% | 36.1%
5 | CCCCC1(N=[N+]=[N-])C(=O)c2cccc3c2N(CCC3)C1=O (stereo unspecified) | 48.8% | 30.9% | 29.9% | 3.1% | 15.6% | 61.5%
6 | CC(=O)/C=C/CCC(=O)/C=C/C(=O)OC(CCC(=O)/C=C/C(=O)O)CC(C)=O (stereo unspecified) | -5.25% | -30.4% | -18.4% | 19.1% | -24.1% | -5.95%
7 | Cc1nc(CO)cc(=O)[nH]1 | 19.6% | -5.5% | 12.2% | 9.85% | -25.4% | 14.1%
8 | O=C(CCc1ccc(O)c(O)c1)OCCc1ccccc1 | 89.2% (active) | 89.8% (active) | 90.9% (active) | 88% (active) | 87.5% (active) | 89.2% (active)
9 | Cc1ccc(C(O)/C(=N/N)c2nc3ccc([N+](=O)[O-])cc3[nH]c2=O)cc1 (stereo unspecified) | 6.45% | -20.1% | -28.8% | -13.2% | -9.4% | -12.1%
10 | CNc1ccc([N+](=O)[O-])cn1 | 19.9% | -13.4% | 31.6% | 8.75% | 19.9% | 4.15%
11 | CCCCCCCCCCCCCCCCCCCCCCCC | 0.1% | 2.3% | 18.7% | -53% | 21.7% | -13.2%
12 | Cc1ccccc1-c1ccccc1 | 14.8% | 1.3% | -17.7% | -45.8% | -5.8% | 17.6%
13 | O=c1[nH]c2ccccc2c(=O)n1CCCN1CCN(c2cccc(Cl)c2)CC1 | 22% | 12.4% | 33.8% | -23.4% | 15.8% | 14.8%
14 | COc1cc(C2c3c(oc4ccccc4c3=O)Oc3oc4ccccc4c(=O)c32)cc(OC)c1O | -17.4% | 4.65% | 5.25% | 31.9% | -0.3% | -13.1%
15 | O=C(N/N=C\c1c[nH]c2ccccc12)N/N=C/c1c[nH]c2ccccc12 | -4.05% | -21.4% | -7.25% | -11.2% | -3.45% | -37.9%
16 | Oc1cccc(O)c1 | 0.8% | -1% | -1.1% | -12.2% | 1.75% | 33.1%
17 | CCCCCCCSc1nc2ccc(N=Cc3ccccc3O)cc2s1 | -9.8% | -5.9% | -16.9% | -3.25% | -0.9% | -24.4%
18 | FC(F)(F)C(F)(F)C(F)(F)c1nnnn1-c1ccccc1 | 10.8% | -0.8% | -17.1% | 3.3% | -13.3% | -17.1%
19 | COc1ccc(/C=N/N2CCN(/N=C/c3ccc(OC)c(OC)c3)CC2)cc1OC | 22.9% | 0.65% | 3.25% | 19.1% | -1.75% | 1.15%
20 | O=C(Oc1ccccc1)N1CCCSC1=S | 19.4% | -14.3% | 5.35% | 31.4% | 16.2% | 51.2%
21 | CCc1nc(N)nc(N)c1-c1ccc(Cl)c(NC(C)=O)c1 | 8.9% | -3.6% | -7.6% | 10.1% | 6.6% | 1.95%

Row | Compound | growth inhibition [1] | growth inhibition [2] | growth inhibition [3] | growth inhibition [4] | growth inhibition [5] | growth inhibition [6]
22 | O=C(Nc1ccc(Cl)cc1)OC(C(=O)c1ccccn1)c1ccccn1 (stereo unspecified) | 0.25% | 13.7% | -17.6% | 5.75% | 7.1% | 8.5%
23 | OCC1NCCC(O)C1OC1OC(CO)C(O)C(O)C1O (stereo unspecified) | 5.25% | -22.1% | -0.65% | -2.75% | -5.7% | -18.6%
24 | Cn1c(=O)c2[nH]c(SCc3cccnc3)nc2n(C)c1=O | -4.35% | -11.1% | 6.85% | -44.9% | 4.7% | -10.6%
25 | CCC(C)(C)c1ccc(OCCOC(C)=O)cc1 | 3.1% | -11.8% | 26.1% | -13.7% | 18.7% | 23.1%
26 | c1ccc2c(SCN3CCOCC3)cccc2c1 (tested in a mixture with another compound) | 35% | 21.6% | 39% | 40.9% | 21.8% | 29.8%
27 | CC(=O)OCC1OC(n2cnc3c(N)ncnc32)C(Nc2ccc([N+](=O)[O-])cc2[N+](=O)[O-])C(OC(C)=O)C1OC(C)=O (stereo unspecified) | 23.2% | 4.4% | 5.8% | 17.9% | 3.45% | 21.8%
28 | CSc1nc(NC2OCC(O)C(O)C2O)cc(=O)n1C (stereo unspecified) | 7.25% | -0.45% | 7.4% | -4.9% | -26.9% | -2.95%
29 | O=C1CCSC(=S)N1c1ccc(F)cc1 | 7.15% | -1.4% | 2.2% | -32.5% | -22.9% | 6.2%
30 | CC(=O)Nc1nnnn1C | -3.05% | -2.3% | 0.45% | -40.1% | -1.9% | -10.9%
31 | N#Cc1ccccc1NC(=O)C(=O)C1NC(=S)NC1=O (stereo unspecified) | 15.4% | -1.75% | 26% | 13.6% | -3.2% | 18.1%
32 | COC1CC(NC(C)=O)C(O)C(C)O1 (stereo unspecified) | -10.2% | -12.4% | -10.6% | -40% | 5.65% | 1.5%
33 | Nc1c(-c2ccccc2[N+](=O)[O-])nc2ccccn12 | -16.1% | -43.5% | -49.3% | -2.15% | -19.2% | -21.1%
34 | C1CSCC2(COC2)CSCCSCC2(COC2)CS1 | -23.1% | -13.4% | -18.9% | -3.05% | -7.35% | -18.6%
35 | CC(C)(C)OC(=O)N1CCCC1C(=O)Oc1ccc([N+](=O)[O-])cc1 (stereo unspecified) | 31.6% | 19.4% | 11.4% | 3.55% | 6.25% | 58.5%
36 | O=C(O)CC1CC(=O)OC1(c1ccccc1)c1ccccc1 (stereo unspecified) | 18% | 11.6% | 20.9% | 2.8% | 8.15% | 6.45%
37 | CN(C)/N=C1/CCC(C(F)(F)F)(C(F)(F)F)O1 | 40.1% | 31.6% | 41.5% | 28.9% | 5.1% | -18.4%
38 | c1nc2c([nH]1)CNCC2 | -3.05% | -11.2% | -9.05% | -65.7% | -12.2% | 5%
39 | CC(=O)C1CC[C@@]2(C)C(CC[C@H]3[C@@H]4CCC[C@H]([C@H](C)O)[C@@]4(C)CC[C@@H]32)C1 (stereo partly specified) | -16.9% | 0.3% | 2.9% | 0.4% | -5.5% | -7.5%
40 | COc1ccc(OC)c(NCC(=O)Nn2cnc3ccc(S(=O)(=O)Nc4cc(OC)ccc4OC)cc3c2=O)c1 | 36.9% | 12.7% | 27.6% | 20.9% | 50.8% | 37.1%
41 | N=c1ncn(C/C=C/c2ccccc2)c2nc[nH]c12 | -12.7% | -28.4% | -8.55% | -11.4% | -63.3% | 5%
